# Where “and” joins values, the source holds several entries; their conditions need not be identical. Equal entries are not always repeated. Records with an inconclusive call do not appear. The source holds several records for some structures; these can differ, active in one and inactive in another. Calls of active or inactive are those of the source. How the source made its calls: active means hit-call score of the fitted dose curve at least 0.9, where 1 is the maximum; inconclusive means response in the unintended direction; inactive means score below 0.9.
# Test: TOX21_p53_BLA_p2_viability: Viability Assessment in the Tox21 HCT-116 p53 Agonism Beta-lactamase Assay, Phase 2 (AID 2283591);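 further: compound exposure lasted 16 h at 37 °C; actives lower the ATP signal meaning cytotoxicity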
# Description: TOX21_p53_BLA_p2 is a cell-based, single-readout assay that uses HCT116, a human intestinal cell line, […] in a 1536-well plate.TOX21_p53_BLA_p2_viability is an assay readout measuring cellular ATP content and detected with CellTiter-Glo Luciferase-coupled ATP quantitation.TOX21_p53_BLA_p2_viability used a type of viability reporter where loss-of-signal activity can be used to understand changes in the cell viability. Furthermore, this assay endpoint can be referred to as a secondary readout, because this assay has produced multiple assay endpoints where this one serves a viability function. To generalize the intended target to other relatable targets, this assay endpoint is annotated to the cell cycle intended target family, where the subfamily is cytotoxicity.
# Thawing Method: Place 14 mL of pre-warmed thaw medium into a 15 mL of conical tub. Remove the vial of cells to be thawed from liquid nitrogen and thaw rapidly by placing at 37C in a water bath with gentle agitation for 1-2 minutes. Decontaminate the vial by wiping with 70% ethanol before opening in a biological safety cabinet. Transfer the vial contents drop-wise into 14 mL of thaw medium in a sterile 15-mL conical tub. Centrifuge cells at 900 rpm for 4 minutes and resuspend in thaw medium. Transfer contents to the T75 tissue culture flask containing Thaw Medium and place flask in a humidified 37C/5% CO2 incubator. Switch to growth medium at first passage.Propagation Method: Aspirate medium, rinse once in DPBS, add 0.25% Trypsin/EDTA and swirl to coat the cell evenly. Add an equal volume of Growth Medium to inactivate Trypsin after 2-3 minutes incubation at 37C. Centrifuge cells at 900 rpm for 4 minutes and resuspend in growth medium. Cell should be passage or fed at least twice a week.Assay Protocol: Harvest cells from culture in growth medium and resuspend in assay medium. 2.2 Dispense 4000 cells/5 uL/well into 1536-well black/clear bottom plates using a Multidrop dispenser. After the cells were incubated at 37C for 5 hours, 23 nL of compounds dissolved in DMSO were transferred to the assay plate by a PinTool resulting in a 217-fold dilution. Incubate the plates for 16 hours at 37C, 5% CO2. Add 1 uL of 6X LiveBLAzer FRET B/G (CCF4-AM) Substrate Mixture to each well using a BioRAPTR dispenser and incubate the plates at room temperature for 2 hours. Measure fluorescence intensity at 460 and 530 nm emission and 405 nm excitation by an Envision detector. Data is expressed as the ratio of 460nm/530nm emissions. Add 4 uL of Cell-titer Glo to each well using BioRAPTR and incubate the plates at room temperature for […]. For cell viability readout that measures cytotoxicity, 4 ul/well of CellTiter-Glo reagent was added into the assay plates using a Flying Reagent Dispenser. After 30 min incubation at room temperature, the luminescence intensity in the plates was measured using a ViewLux plate reader.
SMILES,outcome,AC50
[O-][Cl+]O,inactive,
CN(C)C(=O)Nc1ccc(Cl)cc1,inactive,
Cc1cc(N=Nc2ccccc2C)ccc1N,inactive,81 µM (active)
ClCCOCCCl,inactive,
OCCCBr,inactive,
[Cl-].[Cl-].[Hg+2],,34.8 µM (active) and 7.78 µM (active) and 16.4 µM (active)
Oc1ccccc1Cl,inactive,
O=C(O)C1C2CCC(O2)C1C(=O)O (stereo not given),inactive,
Nc1ccc(Oc2ccc(N)cc2)cc1,inactive,
Brc1ccc(Oc2ccccc2)cc1,inactive,
Nc1ccc(N=Nc2ccccc2)cc1,inactive,
CCC(C)c1ccc(O)cc1 (stereo not given),inactive,
c1ccc2c(c1)oc1ccccc12,inactive,
COC(=O)c1ccccc1N,inactive,
CC(O)CCO (stereo not given),inactive,
O=P(OCCCl)(OCCCl)OCCCl,inactive,
c1ccc(NNc2ccccc2)cc1,inactive,
CC(C)(C)OOC(C)(C)CCC(C)(C)OOC(C)(C)C,inactive,
Cc1ccc(N)c(N)c1,inactive,
Cn1cc(-c2ccccc2)c(=O)c(-c2cccc(C(F)(F)F)c2)c1,inactive,

SMILES,outcome,AC50
Nc1ccc(Cc2ccc(N)cc2)cc1,inactive,
CCC[CH2][Sn]([Cl])([CH2]CCC)[CH2]CCC,,1.22 µM (active) and 1.04 µM (active)
c1ccc(N=Nc2ccccc2)cc1,inactive,
CCN(CC)CCO,inactive,
CS(=O)(=O)NC(=O)c1cc(Oc2ccc(C(F)(F)F)cc2Cl)ccc1[N+](=O)[O-],inactive,
CCCCOC(=O)c1ccccc1C(=O)OCc1ccccc1,inactive,
CC(C)(C)C(O)(CCc1ccc(Cl)cc1)Cn1cncn1 (stereo not given),inactive,
c1ccc(C2CO2)cc1 (stereo not given),inactive,
Nc1cc(Cl)cc(C(=O)O)c1Cl,inactive,
CN(C)c1ccccc1,inactive,
Oc1ccc2ccc3cccc4ccc1c2c34,inactive,
COP(=S)(OC)SCN1C(=O)c2ccccc2C1=O,inactive,
c1ccc2c(c1)-c1cccc3cccc-2c13,inactive,
Cc1ccc([N+](=O)[O-])cc1,inactive,
ClC1=C(Cl)[C@]2(Cl)[C@H]3[C@H]([C@@H]4C=C[C@H]3C4)[C@@]1(Cl)C2(Cl)Cl,inactive,
CCN(CC)N=O,inactive,
[As]#[In],inactive,
CN(C)[C@@H]1C(=O)C(C(N)=O)=C(O)[C@@]2(O)C(=O)C3=C(O)c4c(O)cccc4[C@@](C)(O)[C@H]3C[C@@H]12,inactive,
Clc1ccc(C(c2ccc(Cl)cc2)C(Cl)Cl)cc1,,59.6 µM (active) and 33.7 µM (active)
